Our source for the survival values is PubChem BioAssay AID463173 (ICCB-Longwood Screening Facility, Harvard Medical School, 2010).

In all, about 52,000 compounds went through this assay and about 4,300 (8.3%) were called active. This excerpt belongs to a sample that is enriched for actives. Unmarked numbers belong to inactive results. Rule as the data show it: active = survival mostly below about 52% (no sharp cut-off); inactive = mostly above about 56%.

In this experiment the test system is DeltatarO mutant. The experiment can be described thus: S. aureus survival, RN4220 and DeltatarO strains – OD600, teichoic acid synthesis inhibitors, primary screen (AID 463173). Particulars: S. aureus RN4220 wild type/DeltatarO growth, OD600, 18 h, stronger effect = lower value, screened at 18.75 µg/mL (by protocol).
Take `Cc1ccc(C)c(N/C=C(\C#N)c2nc3ccccc3o2)c1`: the survival was 95%. To `Cc1sc(-n2c(C)cc(/C=C(\C#N)C(=O)NCc3ccco3)c2C)c(C#N)c1C` belongs 84%. Turning to `CCCC(=O)Nc1cc(-c2nc3cccnc3s2)ccc1C`, the survival was 109%.

With `CCOc1cc(C2c3c(-c4ccccc4O)n[nH]c3C(=O)N2CCc2ccccc2)ccc1O` (stereo unspecified), the survival was 29% (active). For the compound `CCCCN(C)C(=O)c1ccc2c(c1)N(Cc1cccc(Cl)c1)C(=O)c1ccccc1S2=O` (stereo unspecified), the survival is 99%. For the compound `O=C(COCc1cc(-c2cccs2)on1)Nc1cccc(O)c1`, the survival is 0% (active).

With `Cc1ccc(NC(=O)C(C)Sc2nc(=O)cc(N)n2-c2cccc(C)c2)cc1` (stereo unspecified), the survival was 59%. The figure for `CC(C)CC(=O)Nc1nnc(S(=O)(=O)N2CCCCCC2)s1` is 109%; for `COc1cc(Cn2c(=O)oc3ccc(C)cc32)ccc1OCCC(C)C` it is -1% (active). As for `CN1C(=O)C(=C(C#N)C#N)c2cc(Br)ccc21`, the survival is 98%.

For the compound `COc1ccc(CCNC(=O)CCCn2c(=O)c3ccccc3n(Cc3cccc(Cl)c3)c2=O)cc1OC`, the survival is 72%. Consider `CCOc1ccc(-c2cc(C(=O)NCCc3ccc(C)cc3)c3ccccc3n2)cc1`, for which the survival was 52% (active). Take `CCCCOC(=O)c1ccc(Nc2nc3ccccc3c3nnc(C)n23)cc1`: the survival is 25% (active). For the compound `Cc1ccc(C)c(NC(=O)C(NS(=O)(=O)c2ccc3c(c2)CCC(=O)N3)c2ccccc2)c1` (stereo unspecified), the survival is 113%. To `Cc1cc(-n2c(SCC(=O)NCc3ccccc3)nc3ccsc3c2=O)ccc1Cl` belongs 87%; to `CCc1cccc(NC(=O)CCS(=O)(=O)c2cc(Br)cc3c2N(C(C)=O)CC3)c1`, 144%. Take `CC(=NC1CC1)C1=C(O)c2ccccc2C1=O`: the survival is 92%.

Turning to `COc1cccc(-c2nc(S(=O)(=O)c3ccccc3)c(N3CCCCC3)o2)c1`, the survival was 61%. In the case of `CC(NCc1ccc(F)cc1)C(=O)NC1CCCCC1` (stereo unspecified), the survival is 79%. The figure for `COc1cccc(NC(=O)Cn2c(=O)n(Cc3ccccc3)c(=O)c3ccccc32)c1` is 125%.

For the compound `COc1ccc(-n2c(SCC(=O)N3CCc4ccccc43)nc3c([nH]c4ccccc43)c2=O)cc1`, the survival was 92%. To `Cc1ccc(CNC(=O)CCC(=O)N2CCSc3ccccc32)cc1` belongs 113%; to `CCCCOc1ccc(C(=O)NCCc2csc3nc(-c4ccccc4F)nn23)cc1`, 84%. The figure for `COc1cc(NC(=O)N2CCc3c(sc4c3CCCC4)C2c2ccccc2)cc(OC)c1OC` (stereo unspecified) is 103%; for `CC1=C(C(=O)Nc2ccc(Cl)cc2)C(c2ccccc2C)n2ncc(C(=O)Nc3ccc(C)cc3)c2N1` (stereo unspecified) it is 54%; for `COc1ccc(OC(=O)CSc2nnc(-c3ccc(F)cc3)o2)cc1` it is 109%. The figure for `COc1ccccc1C(=O)n1nc(-c2cccnc2)nc1NCc1ccccc1` is 64%; for `COc1ccc(-c2noc(CNC(=O)c3ccco3)n2)cc1` it is 87%.

With `CCN(CC)S(=O)(=O)c1cccc(C(=O)Nc2ccccc2C(=O)Nc2ccc(OC)cc2)c1`, the survival was 78%.

In the case of `COc1ccc(-c2nc(S(=O)(=O)c3ccc(Cl)cc3)c(N3CCCCCC3)o2)cc1`, the survival is 76%.

On to `CCC(=O)Nc1ccccc1-c1nc2ccccc2n(Cc2cccc(Br)c2)c1=O`, for which the survival is 49%. In the case of `Cc1ccc(Cl)cc1N1CCN(C(=O)C2CCCN(S(=O)(=O)c3ccc(Br)s3)C2)CC1` (stereo unspecified), the survival was 113%. As for `CCN(CC)CCNC(=O)c1nn(C)c2c1CS(=O)(=O)c1ccccc1-2`, the survival is 59%. To `Cc1cc(Cl)ccc1OCC(=O)N(Cc1sccc1C)C1CCS(=O)(=O)C1` (stereo unspecified) belongs 74%; to `Cc1cccc(CC(=O)NC2CC(=O)N(c3cccc(F)c3)C2)c1` (stereo unspecified), 67%; to `CC1CCN(C(=O)Cn2c(SCC(=O)Nc3ccc(F)cc3)nc3ccccc32)CC1`, 96%.

For the compound `Cc1ccc(Cl)cc1NC(=O)C(C)n1nc(-c2ccccc2)ccc1=O` (stereo unspecified), the survival was 20% (active). For `CCCCN(CC)C(=O)CSc1nc2n[nH]c(C)c2c(=N)n1-c1cccc(Cl)c1`, the survival was 17% (active). To `Cc1ccc2c(CC(=O)Nc3cccc(Cl)c3C)coc2c1` belongs 100%; to `CCOC(=O)c1oc2c(c1C)-c1nn(Cc3ccccc3Cl)cc1CC2`, 38% (active); to `CCc1c(C)nc2nc(-c3ccccc3)nn2c1NCc1ccc(C)cc1`, -4% (active). To `CCCCN(CCCC)CCNC(=O)c1cn(CC)c2ccc(S(=O)(=O)N(C)C3CCCCC3)cc2c1=O` belongs 144%; to `COCCCNC(=O)CSc1nc2c(sc3ccccc32)c(=O)n1CCc1ccc(OC)c(OC)c1`, -4% (active). In the case of `Cc1ccc(CN2CCSc3ccc(C(=O)N4CCN(c5ccc(Cl)cc5)CC4)cc32)cc1`, the survival is 72%. With `Cc1cc(C)cc(OCc2ccc(C(=O)Nc3ccccc3F)o2)c1`, the survival was 45%. For `Cc1ccc(-n2ncc3c(N4CCN(Cc5ccccc5)CC4)ncnc32)cc1Cl`, the survival is 87%. The figure for `O=C(Nc1ccc2oc(-c3cccnc3)nc2c1)c1ccc(-c2cccc(Cl)c2)o1` is 50%; for `CCCCNC(=O)CSC1=Nc2ccccc2C2=NC(CCC(=O)NCc3ccccc3OC)C(=O)N12` (stereo unspecified) it is 0% (active). As to `COc1ccc(CCNC(=O)c2ccc(-n3c(C)cc4c3CCC(C)C4)cc2)cc1OC` (stereo unspecified), the survival was 52% (active). On to `CCOC(=O)c1ccc(NC(=O)CS(=O)(=O)Cc2nc(-c3ccc(C)cc3)oc2C)cc1`, for which the survival is 95%. To `O=C(CCC1N=C2c3ccccc3N=C(SCc3ccccc3F)N2C1=O)NCc1ccc(F)cc1` (stereo unspecified) belongs 69%. The figure for `Cc1ccc(NC(=O)COc2ccc(-c3nn(C)c(=O)c4ccccc34)cc2)cc1` is 48%.

For the compound `COc1ccc(CNC(=O)Cc2ccc(NC(=O)N3CCSc4ncccc43)cc2)cc1`, the survival is 95%. To `O=c1[nH]c2sc3c(c2c(=O)n1-c1ccccc1)CCCC3` belongs 70%. To `Cc1cc(C)cc(NC(=O)Nc2cccs2)c1` belongs 26% (active); to `COc1ccc(NS(=O)(=O)c2ccc3c(c2)[C@H]2C=CC[C@H]2[C@@H](c2ccc(C(=O)O)cc2)N3)cc1`, 72%. The figure for `COC(=O)c1ccc(NC(=O)c2cc(=O)c3ccc(C)cc3o2)cc1` is 96%; for `Cc1ccc(C)c(N2CCN(C(=O)C3CCN(S(=O)(=O)c4cn(C)cn4)CC3)CC2)c1` it is 64%; for `Cc1c(Cl)cccc1NC(=O)CN1C(=O)COc2ccc(S(=O)(=O)N3CCOCC3)cc21` it is 88%. With `Cc1c(NC(=O)c2ccc(-c3ccc(F)cc3)o2)cccc1-c1nc2ncccc2o1`, the survival was 55%.

With `CCn1c(CN2CCC(C)CC2)nc2cc(NC(=O)c3ccc([N+](=O)[O-])cc3)ccc21`, the survival was 86%. To `COC(=O)c1c(NC(=O)COc2ccc(OC)cc2)sc2c1CCC(C)C2` (stereo unspecified) belongs 66%; to `CCOc1ccccc1NC(=O)c1c(NC(=O)Cc2ccc(OC)cc2)sc2c1CCC2`, 61%; to `O=C(Nc1ccccc1F)C(Cc1ccccc1)n1cccc1` (stereo unspecified), 77%.

Take `CCCc1ccc(OCC(=O)Nc2sc(C(=O)OCC)c(C)c2C(=O)OCC)cc1`: the survival was 82%. The figure for `COC(=O)c1ccc(NC(=O)CCNS(=O)(=O)c2cccc3nsnc23)cc1` is 65%.
